Source: PubChem (several laboratories)
C8 TRAIL sens: caspase-8 TRAIL sensitization. 1% of 360,000 active. AID 624354. NB7+C8 cells + TRAIL, ATPlite viability luminescence. inhibition (viability loss, TRAIL sensitization), % at 10 µM;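 active = compounds causing at least 50% loss of cell viability in the single-dose screen, relative to plate controls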
TROY signal inh: inhibitors of TROY-dependent NF-kB signaling; Q293 LMP1-TROYcd NF-kB luciferase reporter, 4 h; inhibition, % at 10 µM; 0.98% of 360,000 active;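 active = compounds whose plate-normalised and pattern-corrected inhibition of the luciferase reporter signal at the single screening dose is 50% or more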
TWEAK Fn14 block: blocks TWEAK-Fn14 interaction in a reporter cell assay; 2% of 360,000 active; AID 1159606; inhibition, % at 10 µM; TWEAK-stimulated Fn14 reporter cells, luciferase luminescence, 8 h; in the data active = inhibition above about 50%
Platelet DG rel: modulates dense granule release in human platelets; inhibition, %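 (compounds screened at 7.5 µM in platelet-rich plasma)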; 0.22% of 300,000 active; human platelet-rich plasma, SFLLRN dense granule ATP release, luminescence;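 active = mean replicate score, as percent of positive control, at or above 50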
PPC-1+TRAIL kill: PPC-1 cancer cell killing with TRAIL present; 0.41% of 220,000 active; cell killing (% activity), % at 4 µM or 5 µM; PPC-1 cells + TRAIL, ATPLite viability luminescence;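 active = cell killing above 50% in the first pass at 4 µM, then a duplicate retest at 5 µM averaging 50% or more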;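 also: plate controls were cells with TRAIL plus DMSO for no effect and medium-only wells lacking cells for full effect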
HSP90 refold inh: blocks HSP90-mediated luciferase refolding in reticulocyte lysate | Rabbit reticulocyte lysate, luciferase refolding luminescence, 3 h | inhibition, % at 5.6 µM | 0.91% of 290,000 active | AID 1789;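 active = inhibition above the screen-wide mean plus 3 SD, computed separately per campaign, cut at about 16% in these data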;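 also: 0% = DMSO wells and 100% = 60 µM geldanamycin wells; inhibitors lower the luminescence because luciferase stays unfolded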
The depositor's hits bear a star; nt = no result shown. This is a sample that favours compounds with a hit; in the whole collection about 3.5% have one here.

SMILES	C8 TRAIL sens	TROY signal inh	TWEAK Fn14 block	Platelet DG rel	PPC-1+TRAIL kill	HSP90 refold inh
O=C1/C(=C\c2cccnc2)CCc2ccccc21	11	nt	92*	28	4	-1
CC1CCN(c2ccc3c(c2)S(=O)(=O)c2ccccc2C3=O)CC1	21	-11	-2	0	nt	nt
CC(C)(C)c1ccc(C(=O)Nc2ccc(Cl)cc2)cc1	20	-79	-28	2	22	-5
CCOC(=O)c1csc(NC(=O)c2cc(=O)c3ccccc3o2)n1	1	-27	-8	-1	8	9
CCCC(=O)NC(=S)Nc1ccc(S(=O)(=O)N2CCc3ccccc32)cc1	12	2	-11	-1	nt	nt
O=C(/C=C/c1ccccc1)Nc1ccc2c(c1)C(=O)NC2=O	50*	-49	-42	-9	28	-4
Clc1ccc(C(c2nnnn2C2CCCC2)N2CCN(c3nc4ccccc4s3)CC2)cc1 (stereo not given)	-3	59*	74*	-4	nt	-3
CCOc1ccc(C(C)=O)cc1CN1C(=O)NC2(CCCCCCC2)C1=O	-10	3	5	5	19	2
CCC(CO)Nc1ncnc2c1cnn2-c1ccc(Cl)cc1 (stereo not given)	30	73*	68*	-5	26	27*
Cc1cc(-c2nnc(SCC(=O)Nc3nc(-c4ccc(Cl)cc4)cs3)o2)no1	-14	8	83*	-5	9	0
CC(C)c1cccc(-c2csc(C(C)(O)c3ccccc3)n2)c1 (stereo not given)	-4	-16	13	nt	nt	nt
CC(=O)Oc1ccc(/C=C2/Oc3ccccc3C2=O)cc1	-5	-67	-12	19	12	4
O=C(CC(=O)N1CCOCC1)N1CCOCC1	15	-12	12	nt	nt	nt
CCn1nc(C(C)C)cc1C(=O)N1CCCC(CO)(Cc2ccc(F)cc2F)C1 (stereo not given)	5	5	-4	-5	nt	0
NS(=O)(=O)c1ccc(N/N=C/c2cn(-c3ccccc3)nc2-c2ccccc2)c([N+](=O)[O-])c1	54*	32	-21	12	28	-4
COC(=O)C(C)N1C(=O)S/C(=C/c2cc(C)n(-c3ccccn3)c2C)C1=O (stereo not given)	58*	14	-12	6	22	11
Cc1ccc(F)cc1CNC(=O)c1cc(COc2ccc3ncccc3c2)on1	15	46	75*	1	25	0
COc1ccc([N+](=O)[O-])cc1NCC(=O)Nc1cccc(S(=O)(=O)N2CCCC2)c1	-19	5	7	nt	nt	nt
Cn1c(=O)c2c(ncn2CC2OCCO2)n(C)c1=O	-14	3	3	5	nt	4
Cn1nnnc1Sc1ncnc2scc(-c3ccc(-c4ccccc4)cc3)c12	19	4	78*	nt	nt	nt
COc1ccc(OC)c(/C=C/C(=O)c2ccc3c(c2)OCCO3)c1	65*	-36	16	1	nt	0
CCN(CC)C(=O)Cn1cc(SCC(=O)NCc2ccco2)c2ccccc21	-9	11	5	2	14	-2
O=c1c2ccccc2cnn1CCOc1ccccc1	38	72*	97*	3	43	68*
O=C(/C=C/c1ccc(F)cc1)c1ccccc1Br	12	1	63*	9	29	3
O=C1C(C=NCc2ccncc2)=C(O)c2ccccc21	-23	-2	21	25	3	5
SMILES	C8 TRAIL sens	TROY signal inh	TWEAK Fn14 block	Platelet DG rel	PPC-1+TRAIL kill	HSP90 refold inh
Cc1ccc(C(=O)c2c3ccc(C(F)(F)F)cc3nn2CCC(N)=O)cc1	-3	9	-3	-2	nt	nt
Clc1ccc(-c2nnc(-c3ccccc3)o2)c(Cl)c1	70*	19	63*	15	50	7
CSc1ccccc1-c1cnc(NC(C)=O)cn1	3	-28	-13	nt	nt	nt
COc1cccc(Cn2c(NCc3cccnc3)nc3c2c(=O)n(C)c(=O)n3C)c1	82*	7	-1	17	39	-1
COc1cccc(Nc2nc(N)nc(CCl)n2)c1	89*	-14	-4	2	16	-1
COc1ccc(S(=O)(=O)NCC(c2cccnc2)N2CCN(C)CC2)cc1OC (stereo not given)	-14	-2	1	-5	nt	2
COc1ccc(/C=N/NC(=O)c2cccnc2)cc1CSc1nc2ccccc2s1	-29	50*	52*	7	12	0
C(=Cc1cnc2ccccc2n1)c1ccc2c(c1)OCO2	86*	81*	98*	nt	nt	nt
COc1ccc(CNC(=O)CNC(=O)CNS(=O)(=O)c2ccc(C)c(C)c2)cc1	12	-2	7	-10	nt	-6
C/C(=N\NC(=O)c1cc2ccccc2cc1O)c1ccccn1	58*	-58	24	40	nt	4
Cc1nc(NCc2ccco2)c2c(C)c(C)sc2n1	28	29	-27	0	8	2
Clc1ncnc2c1oc1ccccc12	65*	-22	-18	0	11	-2
NC1=NN=C(c2ccc3c(c2)OCCO3)CS1	47	45	58*	-40	23	2
CC(C)Cn1c(-c2ccc(F)cc2)n[nH]c1=S	-10	nt	65*	-27	19	-4
Nc1c2c(nc3sc4c(c13)CCCC4)-c1ccccc1CC2	66*	56*	44	2	42	9
COC(=O)COc1ccc(-c2nccc(-c3ccccn3)n2)cc1	6	9	61*	0	nt	1
Cc1cccnc1NC(=S)NC(=O)c1oc2ccccc2c1C	46	-64	-19	-2	nt	-5
CCc1cc2c(=O)[nH]c(N3CCCC3)nc2s1	-10	-27	-44	3	12	-2
O=C(CN1c2ccccc2Sc2ccccc21)NNC(=S)Nc1ccc(Cl)cc1Cl	-1	52*	-7	-24	7	0
Cn1nc(-c2ccc(Cl)cc2)c2cc(C(=O)N3CCN(c4ccccn4)CC3)sc21	16	52*	79*	-19	-4	2
Cc1ccc(NC(=O)CSCC(=O)NC2=NCCS2)cc1	-6	-5	-1	nt	nt	nt
C[C@@H]1CN([C@H](C)CO)C(=O)CCCn2nncc2CO[C@H]1CN(C)C(=O)Cc1ccccc1	0	-8	10	nt	nt	nt
COc1ccc(CC(=O)N(C)CC(=O)Nc2cccc(F)c2)cc1S(=O)(=O)N1CCOCC1	-8	14	-2	-3	nt	-3
CCc1nnc(NC(=O)CC(=O)Nc2ccccc2C(=O)O)s1	8	-15	36	0	5	-1
COC1=CC(=O)OC(c2ccco2)C1 (stereo not given)	-11	11	-9	nt	nt	nt
COc1cccc(-n2nnnc2SCC(=O)NCc2ccc3c(c2)OCO3)c1	16	-8	81*	-2	17	3
O=C(c1ccccc1)c1ccc(OCCCCN2CCCCC2)cc1	-3	-14	70*	2	-4	0
N/C(=N\S(=O)(=O)c1cc(C(F)(F)F)cc(C(F)(F)F)c1)c1ccc(Cl)cc1	6	60*	17	nt	4	-4
